Bioassay records: PubChem BioAssay, several laboratories
In the library only some 4.7% were active in any assay of this set; here they are far more common.
SKKanGAS inh: S. pyogenes SKKanGAS growth inhibitors in kanamycin, primary screen, streptokinase expression inhibitor project, SKKanGAS strain, BacTiter-Glo luminescence; 6 h; inhibition, % at 7.5 µM; 1.3% of 300,000 active; AID 1662, 2009;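 active = mean replicate score, as percent of positive control median, at least 50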;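 note: strain carries kanamycin resistance gene driven by streptokinase promoter and grows in 40 µg/ml kanamycin; loss of luminescence reflects streptokinase promoter inhibition or plain growth inhibition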
tim23-1 inh: growth inhibitors of tim23-1 mutant yeast, primary screen, luminescence, uHTS; S. cerevisiae tim23-1 growth, BacTiter-Glo luminescence, 24 h; inhibition, % at 20 µM; 1.3% of 330,000 active;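 active = growth inhibition of the mutant yeast at or above 50%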;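 note: temperature-sensitive mutant grown at 25 °C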
TIM10 inh: growth inhibitors of isogenic TIM10 control yeast, primary screen, counter-screen for tim10-1 yeast inhibitor project, luminescence, uHTS; 1.4% of 330,000 active; inhibition, % at 10 µM; S. cerevisiae TIM10 strain growth, BacTiter-Glo luminescence, 24 h;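 active = inhibition of 40% or more at the single tested concentration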;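 note: wild-type TIM10 isogenic control strain grown at permissive 25 °C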
EBI2 block: EBI2 receptor antagonists, beta-arrestin recruitment, primary screen, cell-based, luminescence, 7a,25-OHC stimulation, uHTS; 7a,25-OHC stimulated; 0.81% of 360,000 active; AID 651636, 2012; inhibition, % at 5 µM; in the data active = inhibition above about 38%;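 note: enzyme fragment complementation signal reports receptor beta-arrestin coupling in cells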
Target sequence (P32249 whole entry, looked up, the tested form may be a part): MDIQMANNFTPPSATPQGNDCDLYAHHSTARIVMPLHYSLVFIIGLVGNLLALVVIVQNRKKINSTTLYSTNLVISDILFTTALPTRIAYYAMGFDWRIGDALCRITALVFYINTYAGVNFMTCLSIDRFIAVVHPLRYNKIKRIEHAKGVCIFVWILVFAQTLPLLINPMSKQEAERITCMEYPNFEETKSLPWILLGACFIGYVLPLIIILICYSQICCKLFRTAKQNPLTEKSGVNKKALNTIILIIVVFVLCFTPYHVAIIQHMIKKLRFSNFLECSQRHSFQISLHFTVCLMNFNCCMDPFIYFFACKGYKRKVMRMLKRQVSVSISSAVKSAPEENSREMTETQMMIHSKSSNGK
PfHsp90 yeast 2: growth inhibition of PfHsp90-expressing yeast, primary screen, antimalarial PfHsp90 inhibitor project, S. cerevisiae, BacTiter-Glo luminescence, single point, set 2 | 0.32% of 310,000 active | BacTiter-Glo ATP, 48 h; yeast lacking PDR1 and PDR3 efflux regulators | inhibition, % at 9.4 µM;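 active = every replicate shows inhibition above about 80%, whatever the replicate mean, limit read from the data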
tim10-1 inh: growth inhibitors of tim10-1 mutant yeast, primary screen, luminescence, uHTS; S. cerevisiae tim10-1 ts strain growth, BacTiter-Glo, 24 h; inhibition, % at 20 µM; 2.2% of 330,000 active;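 active = inhibition of at least 40%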;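 note: mutant grown at 25 °C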
tim10-1 confirm: growth inhibitors of tim10-1 mutant yeast, confirmation, single concentration, luminescence, S. cerevisiae; 56% of 7,400 active; shares compounds with tim10-1 inh; inhibition, % at 20 µM; AID 463213, 2010; S. cerevisiae tim10-1 ts strain growth, BacTiter-Glo, 24 h;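 active = inhibition of yeast growth at or above a set limit in either of two repeat tests at 20 µM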;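 note: tim10-1 mutant grown at permissive 25 °C to find synthetic lethal compounds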
Numbers stand for hits; n = inactive; x = no result given.

SMILES | SKKanGAS inh | tim23-1 inh | TIM10 inh | EBI2 block | PfHsp90 yeast 2 | tim10-1 inh | tim10-1 confirm
CC(=O)C1=CCC(c2ccc(C)o2)N(S(=O)(=O)c2ccc(C)cc2)C1 (centres undefined) | x | x | x | n | x | x | x
O=C1CC(SCc2nc3ccccc3[nH]2)C(=O)N1c1ccc(Cl)cc1 (centres undefined) | n | n | n | n | n | n | x
Cc1oncc1C(=O)N1CCCC(CO)(Cc2ccc(F)cc2F)C1 (centres undefined) | n | n | n | n | n | n | x
O=C(COc1ccc(/C=N/NC(=O)C(=O)N2CCCCCC2)cc1)Nc1ccccc1Cl | n | x | x | n | n | x | x
Cc1sc2ncnc(N3CCN(CCOc4ccc(Cl)cc4)CC3)c2c1C | n | n | n | n | n | 45 | 32
CCn1ccc(C(=O)NC2C(=O)N3C(C(=O)O)=C(C)CSC23)n1 (centres undefined) | n | n | n | n | n | n | x
CCN(CC(=O)NCc1cccs1)CC(=O)Nc1ccccc1C | x | n | n | n | x | n | x
O=C(Nc1ccc(NC(=O)c2cc3ccccc3o2)cc1)c1ccc2c(c1)OCCO2 | n | n | n | n | x | n | x
CC1CCC2(CC1)C(Nc1cccc(Cl)c1)=NC(=S)N2CC#N (centres undefined) | n | n | n | n | n | 43 | 39
COc1ccc(OC)c(NC(=O)COc2cc(O)c3c(c2)OC(C)(C)CC3=O)c1 | x | x | x | n | x | x | x
CC(C)[C@H](NC(=O)[C@H](CCCN=C(N)N)NC(=O)NC(Cc1ccccc1)C(=O)O)C(=O)NC(C=O)CCCN=C(N)N (some centres undefined) | n | n | n | n | n | n | x
CN1C(=O)/C(=C\c2ccccc2F)Sc2ccc(C(=O)NC3CCN(Cc4ccccc4)CC3)cc21 | 83 | n | n | n | n | 43 | n
CC(=O)Oc1ccc(C23c4ccccc4C2(OC(C)=O)c2cc(OC(C)=O)ccc23)cc1 (centres undefined) | x | x | x | n | n | x | x
O=[N+]([O-])c1ccc(O)c(C=Nc2ccc3c(c2)OCCO3)c1 | n | n | n | n | n | n | x
O=C(NC1CCCCC1)C1CC(=O)N(CCc2ccc(F)cc2)C1 (centres undefined) | n | n | n | n | n | n | x
CC(C)[C@H](NS(=O)(=O)c1ccccc1)C(=O)OCC(=O)N1N=C(c2ccc(Cl)cc2)CC1c1ccco1 (some centres undefined) | n | n | n | n | n | 41 | n
CN1CCN(S(=O)(=O)c2ccc(NC(=O)c3ccccc3F)cc2)CC1 | n | n | n | n | n | n | x
O=c1n(Cc2ccccc2)c(O)c2n1Cc1ccccc1N=C2c1ccccc1 | x | x | x | n | x | x | x
Clc1cccc(CSc2nnc(-c3c[nH]c4ccccc34)o2)c1 | n | n | n | n | n | n | x
Fc1cccc(NC(=S)NCc2ccc(Cl)cc2)c1 | n | n | n | n | n | n | x
CC(C)(C)CC(=O)Nc1nnc(C(F)(F)F)s1 | n | n | n | n | n | n | x
Oc1c(Cl)cc(Cl)cc1/C=C/c1ccc2cccc(O)c2n1 | 102 | n | n | n | n | 43 | 33
CCn1c(COc2cccc(C)c2)nnc1SCC(=O)CC(=O)Nc1ccccc1OC | x | n | n | n | n | 48 | n
COc1ccc(S(=O)(=O)N2CCCCC2)cc1NC(=O)c1ccc(OC)c(OC)c1 | x | n | n | n | n | n | x
CC1(C)CCCN(C(=O)c2ccc3c(c2NCCO)C(=O)c2ccccc2C3=O)C1 | n | n | n | 38.4 | n | 43.0 | n
SMILES | SKKanGAS inh | tim23-1 inh | TIM10 inh | EBI2 block | PfHsp90 yeast 2 | tim10-1 inh | tim10-1 confirm
C/C(=N\Nc1ccc(Cl)c(Cl)c1)c1ccc(-n2ccnc2)cc1 | 81 | n | n | n | n | 46 | n
CCn1nc(C)c(NC(=O)c2cnn3c(C(F)F)cc(-c4ccccc4)nc23)c1C | n | n | n | n | n | 42 | n
Cc1ccn2cc(-c3cccc(S(=O)(=O)N4CC(C)OC(C)C4)c3)nc2c1 (centres undefined) | n | n | n | n | n | 41.5 | n
O=C(Nc1nc(-c2ccccn2)cs1)c1ccc(Cl)s1 | 102 | n | n | n | n | 51 | n
N#C/C(=C/c1ccc(O)c(O)c1)C(=O)NCc1ccc(Cl)cc1 | n | n | n | n | n | n | x
CCOC(=O)C1CCC(=O)N1Cc1c[nH]c2ccccc12 (centres undefined) | x | x | x | n | x | x | x
CN(C(=O)COC(=O)CCc1c[nH]c2ccccc12)c1ccccc1 | n | n | n | n | n | 42.5 | n
CC(C)N1CCc2c(sc(NC(=O)c3ccc4ccccc4c3)c2C(N)=O)C1 | n | n | n | n | n | n | x
O=C(c1cc(-c2cccnc2)nc2ccc(Br)cc12)N1CCN(c2ncccn2)CC1 | n | n | n | n | n | 46 | n
N=C(N)c1ccc(/C=C/c2ccc(C(=N)N)cc2O)cc1 | 100 | n | n | n | n | 56 | 70
Cc1ccc(S(=O)(=O)NN=C2CC3CCC2(C)C3(C)C)cc1 (centres undefined) | x | x | x | n | n | x | x
O=C(Nc1ccc(C(F)(F)F)cc1)C1CCN(c2cnccn2)CC1 | n | n | n | n | n | 41 | n
CCC(C)NC(=O)c1cc2c(=O)[nH]c3ccc(C)cc3c2s1 (centres undefined) | n | n | n | n | n | n | x
O=C(Nc1nc2ccccc2n1CCN1CCOCC1)c1cn(-c2ccccc2)nc1-c1ccccc1 | 85 | n | n | n | n | 42 | 32
NC(=O)C1CCN(C(=O)C2CCN(S(=O)(=O)c3ccccc3)CC2)CC1 | n | n | n | n | n | n | x
Oc1cccc2ccc(/C=C/c3cccs3)nc12 | 120 | n | n | 40 | n | 41 | n
CSc1ccc(S(=O)(=O)NCc2ccccc2Cl)cc1 | n | n | n | n | n | 52 | 49
O=C(c1ccccc1Br)N1N=C(c2ccccc2)CC1c1ccccc1F (centres undefined) | n | n | n | n | n | 50 | 48
Cc1cc(NC(=O)CN2CCC(C)CC2)no1 | n | n | n | n | n | n | x
COc1ccccc1C(=O)Nc1ccccc1C(=O)N1C(C)CCCC1C (centres undefined) | n | n | n | n | n | 44 | 32
N#C/C(=C\c1cc2ccccc2nc1N1CCOCC1)C(=O)Nc1ccc(N2CCOCC2)cc1 | n | n | n | n | n | n | x
CN(C)S(=O)(=O)c1cccc(-c2cn3cc(Cl)ccc3n2)c1 | n | n | n | n | n | 45 | 34
O=C(NCC1CCCO1)c1cccc(NS(=O)(=O)c2ccc(Br)cc2)c1 (centres undefined) | n | n | n | n | n | n | x
COc1ccc(-c2csc3ncnc(N4CCN(c5cccc(OC)c5)CC4)c23)cc1 | n | n | n | n | n | n | x
Cc1ccc(C)c(-c2cc(C(=O)NNC(=S)NCC(C)C)c3ccccc3n2)c1 | n | n | n | n | n | 47.0 | n
